Source: PubChem BioAssay (NCI)
Compounds without any hit were thinned out: in the full panel of roughly 83,000, 20% have a hit.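 For each line, cells grew in 96-well plates with the test compound present at a single concentration for 48 hours.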 The source made the active and inactive calls. Rule for the calls: active = growth percent below 10; inactive = the rest.

Legend:
Assay in all cases: NCI-60 one-dose screen, 48 h (100 = growth as untreated, 0 = no growth, -100 = all killed)
NCI-H322M lung = conditions: 10 µM
HOP-62 NSCLC = conditions: 10 µM
NCI-H460 lung = conditions: 10 µM
NCI-H522 lung = conditions: 10 µM
A549/ATCC NSCLC = conditions: 10 µM
DU-145 prostate = conditions: 10 µM
MALME-3M melanoma = conditions: 10 µM
SF-268 CNS = conditions: 10 µM
SF-295 CNS = conditions: 10 µM
SF-539 CNS = conditions: 10 µM
UACC-257 melanoma = conditions: 10 µM
M14 melanoma = conditions: 10 µM
HCT-15 colon = conditions: 10 µM
HT29 colon = conditions: 10 µM
SNB-75 CNS = conditions: 10 µM
PC-3 prostate = conditions: 10 µM
SK-MEL-5 melanoma = conditions: 10 µM
UACC-62 melanoma = conditions: 10 µM
SK-MEL-2 melanoma = conditions: 10 µM
HL-60(TB) leukemia = conditions: 10 µM unless noted

Measured: growth

C[C@H]1[C@H](OC(=O)CCC(=O)N(CCCc2cn(-c3ccc(CN4CCOCC4)cc3)nn2)CCNc2ccnc3cc(Cl)ccc23)O[C@@H]2OC3(C)CC[C@H]4[C@H](C)CC[C@@H]1[C@@]24OO3
active: NCI-H460 lung 7.93% | NCI-H522 lung -22.3% | MALME-3M melanoma -90% | SF-295 CNS -2.37% | SF-539 CNS -73% | UACC-257 melanoma -69.8% | M14 melanoma -66.3% | HCT-15 colon 8.55% | HT29 colon -12.5% | SK-MEL-5 melanoma -90% | HL-60(TB) leukemia -47%
inactive: NCI-H322M lung 20.9% | HOP-62 NSCLC 56.4% | A549/ATCC NSCLC 36% | DU-145 prostate 49.7% | SF-268 CNS 50.1% | SNB-75 CNS 38.7% | PC-3 prostate 29.2% | UACC-62 melanoma 16.6% | SK-MEL-2 melanoma 44.2%

CC1=C(CCC=O)C2=C(C)C3(CC3)[C@@](C)(O)C(=O)C2=C1
active: NCI-H322M lung -84.9% | HOP-62 NSCLC -62.7% | NCI-H460 lung -42.6% | NCI-H522 lung -90% | A549/ATCC NSCLC -2.03% | DU-145 prostate -100% | MALME-3M melanoma -96% | SF-268 CNS 6.81% | SF-295 CNS -64.3% | SF-539 CNS -100% | UACC-257 melanoma -92.1% | M14 melanoma -56.8% | HCT-15 colon -71.1% | HT29 colon -56.1% | SNB-75 CNS -96.9% | PC-3 prostate -40.6% | SK-MEL-5 melanoma -100% | UACC-62 melanoma -96.5% | SK-MEL-2 melanoma -70.6%

O=C([Se]C1C=CCCC1)c1ccc(C(=O)[Se]C2C=CCCC2)s1 (stereo not given)
active: NCI-H322M lung -28.5% | HOP-62 NSCLC -50.6% | NCI-H460 lung 4.46% | NCI-H522 lung -92.8% | A549/ATCC NSCLC -7.22% | DU-145 prostate -3.45% | MALME-3M melanoma -85.7% | SF-268 CNS 0.795% | SF-295 CNS -44.2% | SF-539 CNS -100% | UACC-257 melanoma -74.7% | M14 melanoma -81.2% | HCT-15 colon -25.1% | HT29 colon -25.6% | SNB-75 CNS -77.6% | PC-3 prostate -16.5% | SK-MEL-5 melanoma -88.8% | UACC-62 melanoma -89.2% | SK-MEL-2 melanoma -37.7% | HL-60(TB) leukemia 1.11%

COc1cc2cc(C(=O)N3C[C@@H](CCl)c4c3cc(OC(=O)N3CCN(C(=O)CCC(=O)N5CCN(C)CC5)[C@@H]5CSSC[C@@H]53)c3ccccc43)[nH]c2c(OC)c1OC
active: NCI-H322M lung -7.14% | HOP-62 NSCLC -55.3% | NCI-H460 lung -67.7% | NCI-H522 lung -82.7% | A549/ATCC NSCLC -59.7% | DU-145 prostate -4.3% | MALME-3M melanoma -99.3% | SF-268 CNS -28.4% | SF-295 CNS -88.5% | SF-539 CNS -91.8% | UACC-257 melanoma -71.7% | M14 melanoma -81.7% | HCT-15 colon -87.4% | HT29 colon -84.3% | SNB-75 CNS -90.1% | PC-3 prostate -10.5% | SK-MEL-5 melanoma -100% | UACC-62 melanoma -64% | SK-MEL-2 melanoma -83.3% | HL-60(TB) leukemia -37.6%

C#CCCCN(CCNc1ccnc2cc(Cl)ccc12)C(=O)CCC(=O)O[C@@H]1O[C@@H]2OC3(C)CC[C@H]4[C@H](C)CC[C@@H]([C@H]1C)[C@@]24OO3
active: NCI-H522 lung 8.38% | HT29 colon 4.95% | SK-MEL-5 melanoma -36.1% | HL-60(TB) leukemia -26.3%
inactive: NCI-H322M lung 65.1% | HOP-62 NSCLC 58.9% | NCI-H460 lung 40.6% | A549/ATCC NSCLC 40.8% | DU-145 prostate 59.1% | MALME-3M melanoma 20.3% | SF-268 CNS 56.9% | SF-295 CNS 33.8% | SF-539 CNS 39.2% | UACC-257 melanoma 29.3% | M14 melanoma 37.7% | HCT-15 colon 12.1% | SNB-75 CNS 67% | PC-3 prostate 37% | UACC-62 melanoma 31.4% | SK-MEL-2 melanoma 43.9%

COC(=O)C[C@](O)(CCCC(C)C)C(=O)O[C@H]1C(OC)=C[C@@]23CCCN2CCc2cc4c(cc2[C@@H]13)OCO4
active: NCI-H460 lung -28.6% | NCI-H522 lung -59.4% | A549/ATCC NSCLC -7.85% | DU-145 prostate -3.16% | MALME-3M melanoma -38.5% | SF-268 CNS 3.83% | SF-295 CNS -8.14% | SF-539 CNS -47.7% | UACC-257 melanoma -25.9% | M14 melanoma -46.4% | HCT-15 colon -21.1% | HT29 colon -22.7% | SNB-75 CNS -46.7% | PC-3 prostate 1.16% | SK-MEL-5 melanoma -39% | UACC-62 melanoma 0.442% | SK-MEL-2 melanoma -0.0193% | HL-60(TB) leukemia -28.7%
inactive: NCI-H322M lung 25.4% | HOP-62 NSCLC 21.3%

Cn1cc(-c2cc3nc(-c4c[nH]c5ccc(Br)cc45)cc(N)n3n2)c2ccccc21
active: HL-60(TB) leukemia -45.3%

COC(=O)C[C@](O)(CCC(C)C)C(=O)O[C@@H]1C(OC)=C[C@]23CCCN2CCc2cc4c(cc2[C@H]13)OCO4
active: NCI-H322M lung -25.1% | HOP-62 NSCLC -50.4% | NCI-H460 lung -20.6% | NCI-H522 lung -80.7% | A549/ATCC NSCLC -27.1% | DU-145 prostate -26.7% | MALME-3M melanoma -90.9% | SF-268 CNS -21.3% | SF-295 CNS -35.5% | SF-539 CNS -77.1% | UACC-257 melanoma -66.7% | M14 melanoma -89% | HCT-15 colon -32.9% | HT29 colon -62.1% | SNB-75 CNS -32.9% | PC-3 prostate -19% | SK-MEL-5 melanoma -95.4% | UACC-62 melanoma -92.5% | SK-MEL-2 melanoma -85.9% | HL-60(TB) leukemia -31%
